hcDAF12 agonist: activates DAF-12 receptor from parasite H. contortus; HEK293 hcDAF-12 lit1-tk-luc reporter, luminescence; 0% DMSO, 100% Δ7-dafachronic acid; activation, % at 6.8 µM; 370,000 tested, 1.4% active; AID 652067;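 active = activation above the mean of all tested compounds plus 3 SD, cut at about 5.5% in these data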;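 also: 100% = response to 3 µM Δ7-dafachronic acid high control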
ssDAF-12 act: activators of S. stercoralis DAF-12 nuclear receptor | HEK293 ssDAF-12/GRIP1 lit1-tk-luc reporter, luminescence; % of 3 µM dafachronic acid response | activation, % at 6.8 µM | 370,000 tested, 1% active | AID 652126;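 active = activation above the mean over all tested compounds plus 3 SD, cut at about 0.9% in these data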;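 also: 0% = DMSO-only wells and 100% = 3 µM delta7-dafachronic acid wells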
hgDAF12 agonist: activates the H. glycines DAF-12 receptor ligand-binding domain; HEK293 GAL4-hgDAF12 UAS-luciferase reporter, agonist luminescence; normalized to butyrate control; activation, % at 6.8 µM; AID 687014; 370,000 tested, 1.8% active;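 active = activation above a cutoff set at the mean of all screened compounds plus 3 SD, cut at about 10% in these data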;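 also: 0% = DMSO wells and 100% = sodium butyrate wells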
DAX1 inh: blocks DAX1 repression of SF-1 activated StAR promoter. 370,000 tested, 1.1% active. HEK293T StAR-luciferase reporter, SF-1/DAX-1 repression relief. AID 652010. inhibition, % at 6.8 µM;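 active = inhibition above the mean over all tested compounds plus 3 SD, cut at about 3.6% in these data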;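 also: 0% = DAX-1 cells with DMSO and 100% = cells lacking DAX-1 with DMSO; higher inhibition means more luminescence from relief of DAX-1 repression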
SMARCA2 act: SMARCA2 function activation, primary screen. activation, % at 9.1 µM. MG213 cells, MMTV-luciferase reporter, dexamethasone, overnight. 370,000 tested, 1% active; in the data active = activation above about 7.8%;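 also: 0% = vehicle wells and 100% = reference activator wells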
hgDAF12 ag: hgDAF-12 agonism, confirmation assay; HEK293 GAL4-hgDAF12 luciferase reporter, agonist mode; percent of butyrate response; shares compounds with hgDAF12 agonist; 3,300 tested, 80% active; activation, % at 6.8 µM;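 active = mean activation over triplicate wells above the hit cutoff derived from the earlier primary screen, cut at about 11% in these data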;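 also: 0% = DMSO low control and 100% = 2 mM sodium butyrate high control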
LXR ag 2: counter-screen for DAF-12 agonists: agonists of human LXR-beta. shares compounds with hgDAF12 agonist. HEK293 Gal4-LXR luciferase reporter, 24 h. activation, % at 6.8 µM. 3,300 tested, under 10 active;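 active = mean activation of the triplicate above a set limit carried over from the primary screen, none filed active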
Target sequence (P55055 whole entry, looked up, the tested form may be a part): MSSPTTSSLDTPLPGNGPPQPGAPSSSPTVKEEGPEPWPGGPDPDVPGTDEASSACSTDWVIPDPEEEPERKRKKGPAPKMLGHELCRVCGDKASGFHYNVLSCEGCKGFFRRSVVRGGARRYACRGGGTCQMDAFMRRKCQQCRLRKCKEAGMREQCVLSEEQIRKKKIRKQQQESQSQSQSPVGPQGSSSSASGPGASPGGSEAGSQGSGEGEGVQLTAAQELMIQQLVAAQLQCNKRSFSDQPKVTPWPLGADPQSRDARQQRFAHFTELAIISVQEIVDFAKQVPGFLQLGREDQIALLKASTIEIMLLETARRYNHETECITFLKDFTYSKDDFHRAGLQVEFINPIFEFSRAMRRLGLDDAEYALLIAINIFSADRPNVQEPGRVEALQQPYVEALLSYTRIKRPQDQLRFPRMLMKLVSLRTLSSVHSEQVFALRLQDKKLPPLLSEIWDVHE
* marks the source's active call; other numbers are inactive results; · = not tested or not shown. The list is not random: actives were taken first. Their share in the collection is about 4.2%.

SMILES	hcDAF12 agonist	ssDAF-12 act	hgDAF12 agonist	DAX1 inh	SMARCA2 act	hgDAF12 ag	LXR ag 2
Cc1c(C(=O)N/N=C/c2ccccc2Cl)[nH][nH]c1=O	-1	-1	6	1	0	·	·
O=C(NCCCN1CCOCC1)c1cc(-c2ccccc2)on1	3	-1	26*	1	-4	27*	0
c1cncc(-c2nnc(-c3cccs3)o2)c1	1	-1	2	0	3	·	·
Cc1ccc(OC(=O)c2ccc3nc(C)sc3c2)cc1	1	0	15*	3	4	17*	1
COc1ccc(C(=O)Nc2cc3c(cc2Cl)OCCCO3)cc1	3	0	10	2	5	·	·
CCOC(=O)Nc1ccc2c(c1)C(=NO)c1ccccc1-2	4	1	18*	3	7	13*	1
CCCCN1CCc2c([nH]c3ccc(C)cc23)C1=O	4	1	15*	3.9*	7	9	0
COc1ccc(/C=C/C(=O)NC2=NCCS2)c(OC)c1	5	-1	14*	·	·	15*	1
Cc1nn(C)c(C)c1/C=C/C(=O)c1cccs1	0	0	5	1	2	·	·
CC/C(=N\Nc1nncc2ccccc12)c1ccc(F)cc1	4	0	16*	1	5	16*	1
Cc1ccc2nc(-c3ccc(O)cc3)c(Nc3ccc4c(c3)OCCO4)n2c1	4	0	17*	2	4	0	0
O=C(CSc1ccc2nc(-c3ccccc3)cn2n1)NCC1CCCO1 (stereo unspecified)	1	0	4	1	1	·	·
CC(=O)c1cccc(NC(=S)NC(=O)c2ccc(C)cc2)c1	2	0	15*	4.0*	4	15*	1
Cn1c(C(=O)NCCc2ccccc2)cc(=O)n(C)c1=O	-1	-2	5	0	1	·	·
CC(=O)N1CCC(=NNC(=O)c2cccs2)CC1	5	0	14*	4.0*	6	9	0
Cc1ccc(C(=O)COC(=O)c2ccc(O)cc2)cc1	0	-1	14*	1	7	8	0
Cn1c(SCC2CCCCC2)nnc1-c1ccco1	1	0	15*	1	-1	15*	0
Cc1ccccc1/C=C\c1nc2ccccc2c(=O)[nH]1	2	1.3*	15*	3	4	20*	1
CC(C)C(=O)OCC(=O)Nc1ccc(N=Nc2ccccc2)cc1	2	-1	16*	3	5	17*	1
Cc1[nH]n(-c2ccccc2)c(=O)c1/C=N/N(c1ccccc1)c1ccccc1	-2	-1	-1	0	-3	·	·
Cc1nc2ccccc2nc(=O)c1NNc1ccccc1	2	0	9	1	4	·	·
CC(=O)Nc1ccc(-c2csc(NCc3ccco3)n2)cc1	2	-1	15*	1	4	12*	0
O=C1NC(c2ccccc2)(c2ccccc2)C(=O)N1CNc1ccccn1	-1	-1	-1	1	1	·	·
O=C(N/N=C/c1c[nH]c2ccccc12)c1cc(-c2ccccc2)n[nH]1	1	0	2	0	0	·	·
COc1ccc(OC)c(S(=O)(=O)Nc2ccc(C(=O)Nc3cc(C)on3)cc2)c1	0	-1	16*	-1	-3	0	0
SMILES	hcDAF12 agonist	ssDAF-12 act	hgDAF12 agonist	DAX1 inh	SMARCA2 act	hgDAF12 ag	LXR ag 2
CN1C(=O)c2cc(NC(=O)Nc3ccccc3)ccc2OC[C@H]2O[C@@H](CC(=O)NCc3ccc(-c4ccccc4)cc3)CC[C@@H]21	-2	-1	0	0	-4	·	·
O=C(Nc1ccc(Cl)cn1)C1COc2ccccc2O1 (stereo unspecified)	6.0*	1	14*	4	4	11*	0
O=C(CSc1ncn[nH]1)c1ccc2c(c1)OCCO2	-1	-1	2	0	-2	·	·
Cc1cccc2c1N(CCOc1ccccc1Cl)C(=O)C2=O	-1	-1	-2	-1	0	·	·
COC(=O)c1cc2c(c3c4cc(C)ccc4n(S(=O)(=O)c4cccc(C)c4)c13)C(=O)N(C)C2	4	-1	2	1	-4	·	·
CC(=O)NC(Cc1ccccc1)C(=O)OCC(=O)c1ccc(Br)cc1 (stereo unspecified)	0	-2	1	0	-1	·	·
CC(=O)Nc1ccc(NC2=CC(=O)c3ccccc3C2=O)cc1	1	-1	1	0	6	·	·
O=C(Nc1ccc(O)cc1)c1cc2ccccc2c(=O)s1	2	-1	14*	1	3	8	0
Cc1cccc(-c2nnc(SCC(=O)c3ccc(F)cc3)n2C)c1	-3	-1	-1	0	7	·	·
COc1cc(/C=N/O)ccc1OCc1ccccc1Cl	5	0	14*	2	3	16*	1
COc1ccc(O)c(C2=Nc3ccccc3N=C(c3ccccc3)C2)c1	3	0	14*	1	4	0	0
COc1ccc(-n2ncc3c(NC(C)C)ncnc32)cc1	5	1	19*	3	2	17*	1
COCCCn1cnc2oc3nc4ccccc4nc3c2c1=O	6	0	15*	3	5	19*	1
CCOC(=O)[C@@]12CCCC=C1N(CCc1ccc(Cl)cc1)C(=O)[C@H]2CC(=O)NCc1ccc(OC)c(OC)c1	-4	-1	-4	-2	-4	·	·
O=S1(=O)CC(N2CCN(Cc3ccccc3F)CC2)CN1Cc1cn(Cc2ccc(C(F)(F)F)cc2)nn1 (stereo unspecified)	-3	-2	-8	-5	-6	·	·
Cc1csc(NC(=O)c2ccc(Br)s2)n1	3	0	17*	0	1	13*	1
COc1ccc(C(=O)c2ccc(Br)cc2)cc1	-1	-1	3	1	0	·	·
COC(=O)C[C@H]1CC[C@H]2[C@H](COc3ccc(NC(=O)c4cccs4)cc3C(=O)N2C)O1	-2	-2	4	1	-3	·	·
NS(=O)(=O)c1ccc(C(=O)Nc2ccc(-c3nc4cccnc4s3)cc2)cc1	5	-1	14*	2	6	14*	1
S=C(NCc1ccco1)Nc1ccc(Br)cc1Cl	2	-1	13*	0	8	4	0
O=C(Nc1ccc2c(c1)OCO2)OC1CC2CC1[C@H]1CCCCN1[C@H]2Cc1ccccc1 (stereo partly specified)	-2	-1	1	-1	-2	·	·
C/C(=C/c1c[n+](Cc2ccc3c(c2)OCO3)c(N)[nH]1)Cn1[nH]c(=O)n(-c2ccccc2)c1=O	2	-1	0	-1	-3	·	·
